Assay outcomes (PubChem BioAssay)
This is a sample that favours compounds with a hit; in the whole collection about 7.6% have one here.
Cy5 interf NS3h: Cy5 fluorescence quenchers or enhancers, artefact control for HCV NS3 helicase inhibitor project, biochemical, ChemBridge library, Cy5 readout; actives 6% (n = 16,000); AID 720488, 2013; Cy5-dT15 DNA with NS3h, fluorescence interference; actives lie on both sides; signal over control mean, under 1 quenches; fluorescence interference ratio at 100 µM;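 active = compound fluorescence over control fluorescence at most 0.8, a quencher, or at least a set upper limit, an enhancer; inactive = ratio between 0.8 and the set upper limit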
HCV NS3h FP: HCV NS3 helicase inhibitors, primary screen, biochemical, fluorescence polarization, ChemBridge library; NS3h Cy5-dT15 DNA binding; inhibition, % at 100 µM; actives 1.6% (n = 16,000);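 active = inhibition above the average over every tested compound plus 3 SD, cut at about 40% in these data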
Of the large screens only hits and unclear results are named; the others gave an inactive call.

O=[N+]([O-])c1ccc(N2CCNCC2)cc1Sc1cccc2cccnc12	Cy5 interf NS3h 0.75
O=c1/c(=C/c2ccccc2OS(=O)(=O)c2ccccc2[N+](=O)[O-])sc2nc3ccccc3n12	none
Cc1ccc(C(=O)O/N=C(/N)c2cccnc2)cc1[N+](=O)[O-]	Cy5 interf NS3h 0.662
O=S(=O)(N/N=C\c1cccnc1)c1ccc(Br)cc1	none
Cc1ccccc1-c1nc2cc(NC(=S)NC(=O)c3ccco3)ccc2o1	none
CC(=O)c1ccc(-n2c(C)ccc2-c2ccccc2)cc1	none
C#Cc1cccc(N2C(=O)c3ccc(C(=O)O)cc3C2=O)c1	none
O=C1/C(=C/C=C/c2ccccc2)SC(=S)N1c1cccc(C(F)(F)F)c1	Cy5 interf NS3h 0.75
Cc1ccc(/C=C2\C(=O)NC(=S)N(c3ccc(Br)cc3)C2=O)o1	none
CCCCN1C(=O)/C(=C\c2ccco2)SC1=S	none
CC12CC3(C)CC(C)(C1)CC(C(=O)NN)(C2)C3	none
COc1ccc(/C=C/C(=O)N2CCOCC2)cc1OC	Cy5 interf NS3h 0.63
COc1cccc(CN2CCN(S(C)(=O)=O)CC2)c1OC	Cy5 interf NS3h 0.65
CCOC(=O)c1ccc(NC(=S)NC(=O)/C=C/c2ccccc2)cc1	none
Cc1c(C(=O)Nc2ccc([N+](=O)[O-])cc2)cnn1-c1ccccc1	Cy5 interf NS3h 0.578
COc1ccc(C(CC(=O)c2ccc(C)cc2)Nc2ccc(Cl)cc2)cc1OC (stereo unspecified)	none
Cc1ccc2nc(/C(C#N)=C/c3ccc(-c4ccc(Cl)cc4)o3)[nH]c2c1	Cy5 interf NS3h 0.77
CCOc1ccc(NC(=O)c2cccc(Oc3ccccc3)c2)c([N+](=O)[O-])c1	none
CCOc1cc(/C=C2/SC(=S)N(C)C2=O)ccc1OCc1ccccc1Cl	Cy5 interf NS3h 1.2
CN1CCN(Cc2c(O)ccc3cc(-c4nc5ccccc5[nH]4)c(=O)oc23)CC1	none
O=C(C[n+]1ccc(C(=O)NCc2ccccc2)cc1)c1ccc(-c2ccccc2)cc1	Cy5 interf NS3h 0.763
Cc1ccc2nsnc2c1NC(=O)c1ccc(-c2ccccc2)cc1	none
O=C(Nc1nccs1)c1cccc(N2C(=O)c3ccccc3C2=O)c1	Cy5 interf NS3h 1.2
Cc1cccc2c(N=NC(=O)COc3cccc(Br)c3)c(O)n(C)c12	none
Cc1cc([N+](=O)[O-])ccc1-c1ccc(C(=O)Nc2ccc(-c3nc4ccccc4o3)c(O)c2)o1	Cy5 interf NS3h 0.612
O=C(O)c1cccc(-c2ccc(/C=C3\SC(=O)N(c4ccc(Cl)cc4)C3=O)o2)c1	Cy5 interf NS3h 0.765
O=S(=O)(c1ccc(Br)cc1)N1CCN(c2ccccc2Cl)CC1	none
C=CCOC(=O)C1=C(C)NC(C)=C(C(=O)OCC=C)C1c1ccc(OC)c(OC)c1	Cy5 interf NS3h 0.8
COc1c(Cl)cc(C(=O)Nc2ccc(N3CCOCC3)cc2)cc1Cl	none
O=C(CSc1ncc(-c2ccccc2)[nH]1)Nc1ccc(F)cc1	Cy5 interf NS3h 0.782
COc1ccc(Br)cc1C(=O)Nc1ccc2oc(-c3ccccc3F)nc2c1	Cy5 interf NS3h 1.2
O=c1[nH]c(/C=C/c2ccc(OCc3ccccc3)cc2)c([N+](=O)[O-])c(=O)[nH]1	none
CCOc1ccc(/C=C2\N=C(c3ccccc3F)OC2=O)cc1	HCV NS3h FP 53
COc1ccc(C(=O)CSc2nc3ccccc3c(=O)[nH]2)cc1	none
O=C1NC(=O)C(=Cc2ccccc2OCCOc2ccccc2)C(=O)N1	none
Cc1ccc2ncnc(NCCc3ccccc3)c2c1	none
CCOC(=O)c1cccc(NC(=O)c2ccco2)c1	Cy5 interf NS3h 0.68
O=C(Nc1ccc(-c2nc3ncccc3o2)cc1)c1ccc(-c2cccc(Cl)c2)o1	Cy5 interf NS3h 1.2
O=C(NC(=S)Nc1ccccc1O)c1ccc(Br)cc1	none
O=c1[nH]c(/C=C\c2ccccc2Cl)c([N+](=O)[O-])c(=O)[nH]1	none
C=CCNC(=O)c1ccc(-c2ccc([N+](=O)[O-])cc2)o1	none
COc1ccc(-c2nnnn2C)cc1S(=O)(=O)Nc1ccc(C)c(Cl)c1	none
NS(=O)(=O)c1ccc(NC(=O)/C(=C\c2cccs2)NC(=O)c2ccccc2)cc1	none
C=CCCCC(=O)Nc1ccc(-c2ccc(NC(=O)CCCC=C)cc2)cc1	none
COc1ccc(CNC(=O)CSc2nc3ccccc3s2)cc1	none
Cc1cc(C(F)(F)F)nn1CC(=O)Nc1sc2c(c1C(N)=O)CCC(C)C2 (stereo unspecified)	Cy5 interf NS3h 0.75
O=[N+]([O-])c1ccc(S(=O)(=O)NCCOc2ccccc2Cl)cc1	none
O=C1NC(=O)N(c2ccc(I)cc2)C(=O)/C1=C\C=C\c1ccco1	Cy5 interf NS3h 0.766
Cc1ccc(C(O)=C2C(=O)C(=O)N(CCCC(=O)O)C2c2ccc(Br)cc2)cc1 (stereo unspecified)	Cy5 interf NS3h 1.2
COc1c(Cl)cc(C(=O)Nc2c(C)cccc2C)cc1Cl	none
COc1ccc(C(=O)/C=C/Nc2ccccc2NS(=O)(=O)c2ccc([N+](=O)[O-])cc2)cc1OC	none
Cc1ccc(N2C(=O)CC(NCc3cccc(Cl)c3)C2=O)cc1 (stereo unspecified)	none
COc1ccc(NC(=O)/C(=C/c2ccccc2Cl)NC(=O)c2ccc(C)cc2)cc1	none
CCc1ccc(S(=O)(=O)Nc2c(C)cc(C)cc2C)cc1	none
Cc1ccc(Cc2cnc(NC(=O)c3ccccc3[N+](=O)[O-])s2)cc1	none
CCOc1cc(C=C2C(=O)NC(=O)NC2=O)ccc1OCc1ccc(Cl)cc1	Cy5 interf NS3h 0.4
CCOC(=O)c1c(NC(=O)Cn2nc(C(F)(F)F)cc2C)sc2c1CCC(C)C2 (stereo unspecified)	none
Brc1ccc(-c2noc(C(c3ccccc3)c3ccccc3)n2)cc1	none
Cc1c(N2C(=O)/C(=C/c3ccc(F)cc3)SC2=S)c(=O)n(-c2ccccc2)n1C	none
COC(=O)c1cccc(NC(=O)c2ccc[n+]([O-])c2)c1	none
Cc1ccc(/C=C2/C=C(c3ccc(Br)cc3)OC2=O)o1	Cy5 interf NS3h 0.68
COC(=O)COc1ccc2c(=O)c(Oc3ccc(C(C)(C)C)cc3)coc2c1	none
Cc1ccc(/C=C(/C#N)C(=O)Nc2ccc(Cl)cc2)cc1[N+](=O)[O-]	none
COc1ccc(NC(=O)CSc2ccccn2)cc1	none
Cc1ccc(N2C(=O)c3ccc(C(=O)Nc4ccc(O)cc4)cc3C2=O)cc1C	none
COc1ccc(N2C(=O)C(Cl)=C(N3CCN(C)CC3)C2=O)cc1	none
CCc1ccc(OCC(=O)Nc2ccc(-c3nc4ccccc4s3)c(O)c2)cc1	none
COc1ccc(Oc2ccc(N)cc2)cc1	none
N/C(=N/OC(=O)c1ccccc1F)c1ccc([N+](=O)[O-])cc1	Cy5 interf NS3h 0.78
COc1ccc(C(=O)/C=C/Nc2ccc(Cl)cc2[N+](=O)[O-])cc1OC	Cy5 interf NS3h 0.22
O=C1/C(=C\c2cccc(C(F)(F)F)c2)SC(=S)N1c1cccc(Cl)c1	none
NC(=S)N/N=C\c1cc2c(cc1[N+](=O)[O-])OCO2	Cy5 interf NS3h 0.79
O=C(CSc1nc2ccccc2s1)Nc1nc2ccccc2s1	none
Cc1ccc(C(=O)Nc2nc3ccccc3n2Cc2ccc(Cl)cc2)cc1	none
CC(C)CN1C(=O)/C(=C/c2cn(-c3ccccc3)nc2-c2cccs2)SC1=S	none
CN(C)c1ccc(NC(=O)c2ccc(Cl)cc2)cc1	none
CCC(=O)Nc1sc2c(c1C(=O)Nc1ccc(OC)cc1)CCC2	none
